PubChem BioAssay (EPA / NIEHS)
The source made the active and inactive calls. The calls were made as follows: active = hit-call score of the fitted dose curve at least 0.9, where 1 is the maximum; inactive = score below 0.9.

Experiments:
Conditions in all cases: mRNA level, 48 h; actives raise or lower the signal
[1] = read-out: Apoptosis regulator Bcl-2 (Homo sapiens) (UniProt P10415); assay: LTEA_HepaRG_BCL2: Life Technologies and Expression Analysis (LTEA) Assay for Bcl-2 gene using HepaRG (AID 2283475)
How it was run: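 Each chemical was tested in duplicate on HepaRG cultures held in serum-free induction medium for 48 h, highest concentration 100 uM with half-log dilutions. Transcript levels came from multiplexed qRT-PCR, normalised to housekeeping genes; activity was scored in either direction relative to DMSO.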

[2] = read-out: Bcl-2 (BID) gene, BID (gene 637); assay: LTEA_HepaRG_BID: Life Technologies and Expression Analysis (LTEA) Assay for Bcl-2 (BID) gene using HepaRG (AID 2283476)
How it was run: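 Assay used HepaRG hepatic cells treated 48 h in serum-free medium with half-log dilutions from 100 uM. Endpoint: BID mRNA, qRT-PCR, normalized to ACTB/GAPDH/POLR2A.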

Caspase-3 (Homo sapiens) = Caspase-3 (Homo sapiens) (UniProt P42574); assay: LTEA_HepaRG_CASP3: Life Technologies and Expression Analysis (LTEA) Assay for cysteine-aspartic acid protease (CASP3) using HepaRG (AID 2283477)
Caspase-3 (Homo sapiens), sequence (P42574 whole entry, looked up): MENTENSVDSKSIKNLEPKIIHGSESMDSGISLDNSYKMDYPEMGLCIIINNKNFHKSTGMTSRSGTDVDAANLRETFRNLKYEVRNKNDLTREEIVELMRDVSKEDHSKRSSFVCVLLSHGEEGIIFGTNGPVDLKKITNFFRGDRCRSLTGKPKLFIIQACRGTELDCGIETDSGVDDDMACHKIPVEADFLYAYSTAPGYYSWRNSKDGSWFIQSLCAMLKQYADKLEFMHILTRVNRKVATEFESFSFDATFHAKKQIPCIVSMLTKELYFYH
How it was run: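 Differentiated HepaRG cells, plated 48 h, were treated in duplicate in serum-free induction medium for 48 h with eight half-log concentrations up to 100 uM in 0.5% DMSO. CASP3 mRNA measured by qRT-PCR, normalized to ACTB, GAPDH, POLR2A.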

[3] = read-out: Cytochrome P450 (CYP24A1), CYP24A1 (gene 1591); assay: LTEA_HepaRG_CYP24A1: Life Technologies and Expression Analysis (LTEA) Assay for Cytochrome P450 (CYP24A1) using HepaRG (AID 2283478)
How it was run: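 HepaRG cells plated 48 h, then exposed in duplicate in serum-free induction medium for 48 h to 8-point half-log series from 100 uM in 0.5% DMSO. CYP24A1 mRNA by Fluidigm qRT-PCR, normalized to ACTB, GAPDH, POLR2A; bidirectional fit versus DMSO.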

[4] = read-out: Cytochrome P450 (CYP1A2), CYP1A2 (gene 1544); assay: LTEA_HepaRG_CYP1A2: Life Technologies and Expression Analysis (LTEA) Assay for Cytochrome P450 (CYP1A2) using HepaRG (AID 2283479)
How it was run: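 Differentiated human HepaRG cells in serum-free induction medium exposed 48 hours in duplicate to 8 half-log concentrations from 100 uM, 0.5% DMSO. CYP1A2 mRNA quantified by qRT-PCR, normalized to ACTB, GAPDH and POLR2A; bidirectional fitting versus DMSO.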

[5] = read-out: cysteine-aspartic acid protease (CASP8), CASP8 (gene 841); assay: LTEA_HepaRG_CASP8: Life Technologies and Expression Analysis (LTEA) Assay for cysteine-aspartic acid protease (CASP8) using HepaRG (AID 2283480)
How it was run: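 qRT-PCR readout of CASP8 mRNA, normalized to three housekeeping genes, after 48 h chemical exposure of HepaRG cells; 8-point half-log series, top 100 uM, 0.5% DMSO vehicle. Bidirectional curve fitting against DMSO baseline.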

[6] = read-out: Cytochrome P450 (CYP2B6), CYP2B6 (gene 1555); assay: LTEA_HepaRG_CYP2B6: Life Technologies and Expression Analysis (LTEA) Assay for Cytochrome P450 (CYP2B6) using HepaRG (AID 2283481)
How it was run: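 Differentiated human HepaRG cells in serum-free induction medium, dosed in duplicate for 48 h over 8 half-log concentrations topping at 100 uM (0.5% DMSO). CYP2B6 mRNA measured by TaqMan qRT-PCR, normalized to ACTB, GAPDH, POLR2A; bidirectional fit versus DMSO.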

[7] = read-out: Cytochrome P450 2C19 (Homo sapiens) (UniProt P33261); assay: LTEA_HepaRG_CYP2C19: Life Technologies and Expression Analysis (LTEA) Assay for CYP2C19 using HepaRG (AID 2283482)
How it was run: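 Differentiated HepaRG cells in serum-free induction medium exposed 48 h in duplicate, 8 concentrations from 100 uM by half-log steps in 0.5% DMSO. CYP2C19 mRNA measured by TaqMan qRT-PCR, normalized to ACTB, GAPDH, POLR2A. Bidirectional fit versus DMSO.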

CYP2C8 (gene 1558) = assay: LTEA_HepaRG_CYP2C8: Life Technologies and Expression Analysis (LTEA) Assay for CYP2C8 using HepaRG (AID 2283483)
How it was run: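 HepaRG (human liver line), 48 h chemical exposure, 8-pt half-log series from 100 uM, 0.5% DMSO vehicle. Readout: CYP2C8 transcript by qRT-PCR, housekeeping-normalized. Bidirectional fit vs DMSO baseline.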

CYP2C9 (gene 1559) = assay: LTEA_HepaRG_CYP2C9: Life Technologies and Expression Analysis (LTEA) Assay for CYP2C9 using HepaRG (AID 2283484)
How it was run: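 HepaRG, 48 h dosing, 8-pt half-log series, top 100 uM, 0.5% DMSO vehicle. Read-out: CYP2C9 transcript by TaqMan qRT-PCR, housekeeping-normalized (ACTB/GAPDH/POLR2A). Gain or loss fitted vs DMSO baseline.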

CYP2E1 (gene 1571) = assay: LTEA_HepaRG_CYP2E1: Life Technologies and Expression Analysis (LTEA) Assay for CYP2E1 using HepaRG (AID 2283485)
How it was run: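 Assay uses 48 h exposure of HepaRG hepatic cells, eight concentrations to 100 uM. Expression of CYP2E1 is quantified by TaqMan qRT-PCR with ACTB, GAPDH and POLR2A normalization; curves fitted in both directions relative to vehicle.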

CYP4A11 (gene 1579) = assay: LTEA_HepaRG_CYP4A11: Life Technologies and Expression Analysis (LTEA) Assay for CYP4A11 using HepaRG (AID 2283486)
How it was run: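 Differentiated HepaRG cells, 48 h after plating, exposed in duplicate for 48 h to 8 half-log concentrations up to 100 uM in 0.5% DMSO in serum-free induction medium. CYP4A11 mRNA measured by TaqMan qRT-PCR, normalized to ACTB, GAPDH and POLR2A.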

[8] = read-out: DNA damage-inducible transcript 3 (DDIT3), DDIT3 (gene 1649); assay: LTEA_HepaRG_DDIT3: Life Technologies and Expression Analysis (LTEA) Assay for DNA damage-inducible transcript 3 (DDIT3) using HepaRG (AID 2283488)
How it was run: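 Eight-point concentration-response (100 uM highest, half-log dilutions) in HepaRG, 48 h, duplicate wells. Endpoint: qRT-PCR mRNA, normalized (ACTB, GAPDH, POLR2A), bidirectional fitting with DMSO as baseline.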

[9] = read-out: Pro-epidermal growth factor (Homo sapiens) (UniProt P01133); assay: LTEA_HepaRG_EGF: Life Technologies and Expression Analysis (LTEA) Assay for Epidermal growth factor (EGF) using HepaRG (AID 2283489)
How it was run: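 HepaRG cells (~100,000/well, 48 h pre-culture) exposed in duplicate for 48 h in serum-free induction medium to 8 half-log concentrations up to 100 uM in 0.5% DMSO. EGF mRNA by qRT-PCR, normalized to ACTB/GAPDH/POLR2A; bidirectional fit versus DMSO.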

[10] = read-out: Early growth response protein 1 (EGR1) transcription factor, EGR1 (gene 1958); assay: LTEA_HepaRG_EGR1: Life Technologies and Expression Analysis (LTEA) Assay for Early growth response protein 1 (EGR1) transcription factor using HepaRG (AID 2283490)
How it was run: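 HepaRG, 48 h exposure, 8-pt half-log series from 100 uM, 0.5% DMSO vehicle; EGR1 transcript by TaqMan qRT-PCR (Fluidigm array), housekeeping-normalized; bidirectional fit relative to DMSO baseline.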

[11] = read-out: Ezrin (EZR), EZR (gene 7430); assay: LTEA_HepaRG_EZR: Life Technologies and Expression Analysis (LTEA) Assay for Ezrin (EZR) using HepaRG (AID 2283491)
How it was run: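 Gain or loss of EZR mRNA is scored relative to 0.5% DMSO in human HepaRG cultures treated 48 h with test chemicals in duplicate, eight half-log concentrations from 100 uM.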

[12] = read-out: Cytochrome P450 3A7 (Homo sapiens) (UniProt P24462); assay: LTEA_HepaRG_CYP3A7: Life Technologies and Expression Analysis (LTEA) Assay for CYP3A7 using HepaRG (AID 2283492)
How it was run: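 Differentiated HepaRG cells in serum-free induction medium exposed 48 h in duplicate to 8-point half-log series from 100 uM top in 0.5% DMSO. CYP3A7 mRNA by qRT-PCR, normalized to ACTB/GAPDH/POLR2A, bidirectional fit versus DMSO.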

CYP3A5 (gene 1577) = assay: LTEA_HepaRG_CYP3A5: Life Technologies and Expression Analysis (LTEA) Assay for CYP3A5 using HepaRG (AID 2283493)
How it was run: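 Readout was CYP3A5 mRNA by qRT-PCR. HepaRG cultures were exposed for 48 h in serum-free induction medium to chemicals at up to 100 uM, and responses were fitted in both directions relative to DMSO vehicle.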

[13] = read-out: Fatty Acid-Binding Protein 1 (FABP1), FABP1 (gene 2168); assay: LTEA_HepaRG_FABP1: Life Technologies and Expression Analysis (LTEA) Assay for Fatty Acid-Binding Protein 1 (FABP1) using HepaRG (AID 2283494)
How it was run: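 qRT-PCR readout of FABP1 transcript (normalized to three housekeeping genes) after 48 h chemical exposure of HepaRG cells; eight concentrations, half-log steps, max 100 uM, 0.5% DMSO vehicle; gain or loss fitted relative to DMSO baseline.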

Measured: AC50

Cytochrome P450 2C19 (Homo sapiens), sequence (P33261 whole entry, looked up): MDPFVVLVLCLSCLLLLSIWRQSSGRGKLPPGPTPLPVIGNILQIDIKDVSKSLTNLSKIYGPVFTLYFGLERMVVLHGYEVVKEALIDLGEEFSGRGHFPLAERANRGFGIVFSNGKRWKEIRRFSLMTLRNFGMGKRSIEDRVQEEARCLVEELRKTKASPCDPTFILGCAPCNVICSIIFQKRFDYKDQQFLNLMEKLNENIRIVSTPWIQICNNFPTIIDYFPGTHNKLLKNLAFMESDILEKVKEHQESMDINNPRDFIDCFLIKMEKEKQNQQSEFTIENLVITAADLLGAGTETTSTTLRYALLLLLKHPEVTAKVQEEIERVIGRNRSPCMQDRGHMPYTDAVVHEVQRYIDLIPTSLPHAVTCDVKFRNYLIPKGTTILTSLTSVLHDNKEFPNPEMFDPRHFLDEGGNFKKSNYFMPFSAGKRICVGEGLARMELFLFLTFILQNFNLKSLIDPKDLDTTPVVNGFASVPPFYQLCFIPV
Cytochrome P450 3A7 (Homo sapiens), sequence (P24462 whole entry, looked up): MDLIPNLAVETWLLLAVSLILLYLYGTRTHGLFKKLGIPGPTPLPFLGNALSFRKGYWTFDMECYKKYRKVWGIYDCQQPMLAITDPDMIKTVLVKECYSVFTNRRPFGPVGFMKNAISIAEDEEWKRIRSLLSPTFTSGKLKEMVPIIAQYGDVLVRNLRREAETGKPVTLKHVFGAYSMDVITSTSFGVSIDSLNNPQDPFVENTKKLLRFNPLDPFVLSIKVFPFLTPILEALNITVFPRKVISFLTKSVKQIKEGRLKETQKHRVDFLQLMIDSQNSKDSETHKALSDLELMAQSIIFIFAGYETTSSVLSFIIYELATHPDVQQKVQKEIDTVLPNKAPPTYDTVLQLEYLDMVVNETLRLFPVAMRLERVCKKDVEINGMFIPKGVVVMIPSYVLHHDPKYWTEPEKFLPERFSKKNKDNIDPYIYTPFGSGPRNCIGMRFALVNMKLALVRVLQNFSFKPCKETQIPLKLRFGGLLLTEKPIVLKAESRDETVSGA
Apoptosis regulator Bcl-2 (Homo sapiens), sequence (P10415 whole entry, looked up): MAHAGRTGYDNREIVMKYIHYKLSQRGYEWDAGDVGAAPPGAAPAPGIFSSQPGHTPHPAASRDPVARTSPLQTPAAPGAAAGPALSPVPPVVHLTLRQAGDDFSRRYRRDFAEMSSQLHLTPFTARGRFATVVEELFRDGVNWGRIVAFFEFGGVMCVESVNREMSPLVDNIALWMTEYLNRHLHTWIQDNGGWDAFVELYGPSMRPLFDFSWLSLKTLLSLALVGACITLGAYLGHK

CCC(C)OC(=O)N1CCCCC1CCO (centres undefined)
active: [6] 35 µM | [7] 50 µM | CYP2C9 (gene 1559) 4.74 µM
inactive: all other assays above

CCOC(=O)C(C)Oc1ccc(Oc2nc3ccc(Cl)cc3o2)cc1 (centres undefined)
active: [6] 3.22 µM | [7] 14 µM | CYP2C9 (gene 1559) 19.6 µM | CYP2E1 (gene 1571) 35.6 µM
inactive: all other assays above

COC(=O)c1ccc(I)cc1S(=O)(=O)NC(=O)Nc1nc(C)nc(OC)n1
active: [4] 50 µM
inactive: all other assays above

CCCCOC(=O)[C@@H](C)Oc1ccc(Oc2ccc(C(F)(F)F)cn2)cc1
active: CYP2E1 (gene 1571) 17 µM
inactive: all other assays above

Oc1ccc(C(c2ccc(O)cc2)C(Cl)(Cl)Cl)cc1
active: [2] 84.8 µM | Caspase-3 (Homo sapiens) 86.2 µM | [5] 88.4 µM | [6] 81.1 µM | [7] 78.4 µM | CYP2C8 (gene 1558) 93.2 µM | CYP2C9 (gene 1559) 93.1 µM | CYP2E1 (gene 1571) 93.8 µM | CYP4A11 (gene 1579) 93.2 µM | [8] 80.3 µM | [10] 77.7 µM | [11] 80.9 µM | [12] 79.8 µM | CYP3A5 (gene 1577) 70.7 µM | [13] 94.3 µM
inactive: [1] | [3] | [4] | [9]

CN(C)C(=O)Nc1ccc(Cl)c(Cl)c1
active: [4] 30 µM | [6] 10.9 µM | [7] 28.7 µM | CYP2E1 (gene 1571) 63 µM | [13] 50 µM
inactive: all other assays above
